High-throughput results: PubChem, National Center for Advancing Translational Sciences (NCATS)
AmpC det inh: inhibitors of E. coli AmpC beta-lactamase with detergent | purified AmpC, nitrocefin hydrolysis with detergent | AID 584 | P00811 | Potency, µM (series often up to 28.7 µM) | 71,000 tested, 0.09% active; active means well fitted curve in the direction sought with a large enough effect; inconclusive means small, poorly fitted or top-dose-only effect
Target sequence (P00811 whole entry, looked up): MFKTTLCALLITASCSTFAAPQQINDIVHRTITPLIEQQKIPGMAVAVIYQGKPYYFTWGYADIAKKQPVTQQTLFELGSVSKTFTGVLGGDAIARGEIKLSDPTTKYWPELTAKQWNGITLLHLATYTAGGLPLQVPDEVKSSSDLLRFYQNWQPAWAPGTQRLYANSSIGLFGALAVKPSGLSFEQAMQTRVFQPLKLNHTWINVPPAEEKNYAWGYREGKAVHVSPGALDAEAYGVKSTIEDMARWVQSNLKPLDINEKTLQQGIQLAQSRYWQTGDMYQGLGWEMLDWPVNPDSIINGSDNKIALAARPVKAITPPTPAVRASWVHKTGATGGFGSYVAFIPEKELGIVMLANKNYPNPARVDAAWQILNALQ
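E. coli AmpC (5.3 nM) in 20 mM phosphate pH 7.0 with 0.01% Triton X-100, preincubated 15 min RT with compound; nitrocefin (2 uL of 800 uM stock) hydrolysis followed by 480 nm absorbance every 20 s over 4 min.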
Prx2 Sm inh: Schistosoma mansoni Prx2 inhibition; 65,000 tested, 0.07% active; AID 448; S. mansoni Prx2 activity coupled to TGR/GSH (TGR is thioredoxin glutathione reductase), NADPH fluorescence loss, qHTS; Potency, µM
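Purified S. mansoni TGR and Prx2 in pH 7.4 phosphate buffer with EDTA and Tween-20 were preincubated with compounds for 15 min. Further NADPH/GSH was added, then a 2.5 mM H2O2 aliquot initiated turnover, followed kinetically by NADPH fluorescence.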
LT uptake inh: blocks cellular internalization of anthrax lethal toxin; Cells, anthrax lethal toxin internalization, FRET ratio (460/530); Potency, µM (top dose mostly 40 µM), hits mostly inhibitors; 70,000 tested, 0.67% active; AID 912; further: nearly all actives have a fitted effect of over 50% in size
AmpC inh no det: inhibitors of E. coli AmpC beta-lactamase without detergent; P00811; AmpC nitrocefin hydrolysis, absorbance 480 nm, no detergent; Potency, µM (titrated, usually from 28.7 µM); 71,000 tested, 1.8% active
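Enzyme, pH 7.0 phosphate. Compound titrations were pre-incubated with AmpC for 15 min at room temperature before nitrocefin (stock 800 uM) addition; product formation was recorded at 480 nm every 20 s for 4 min.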
Each line names hits and unclear results; the compound was inactive in the other large screens; [ ] = another dose, or the depositor's remark. A selection: hits, their analogues and other compounds. The true share with any hit is near 2.4%. Unless noted, the call rests on the fitted dose curve.

Cn1c(C(=O)NC2CC2)cc2c(=O)n(C)c3ccccc3c21	AmpC inh no det 3.98µM[single pt active]
CCN(CC)CCCNC(=O)CC1Oc2ccc(C)cc2NC1=O (stereo not drawn)	AmpC inh no det 3.98µM[single pt active]
CN1CCN(C(=O)Cc2nc3ccccc3[nH]2)CC1	none
Cc1c(C(=O)Nc2ccc3c(c2)OCCO3)sc2nc(-c3ccccc3)cn12	LT uptake inh 10µM
CCOC(=O)N1CCC(NC(=O)c2cc3c(=O)n(C)c4ccccc4c3n2C)CC1	LT uptake inh inconclusive
OCCN1CCN(C(c2cccs2)c2ccc3cccnc3c2O)CC1 (stereo not drawn)	LT uptake inh inconclusive, AmpC inh no det 12.6µM
CCC(=O)N1CCc2cc(S(=O)(=O)NC(Cc3ccccc3)C(=O)NC3CCCC3)ccc21 (stereo not drawn)	none
Cc1ccccc1-c1nc(CN2CCC(C(=O)NCCCN3CC(C)CC(C)C3)CC2)c(C)o1 (stereo not drawn)	LT uptake inh 2.51µM
Nc1ccc(N2CCCCC2)cc1N1CCCCC1	none
O=C(Cn1c(=O)sc2ccccc21)Nc1ccc(S(=O)(=O)N2CCCCC2)cc1	AmpC inh no det 6.31µM
N#Cc1c(NC(=O)COC(=O)C2CC3C=CC2C3)oc(-c2ccccc2)c1-c1ccccc1 (stereo not drawn)	LT uptake inh inconclusive, AmpC inh no det 10µM
O=C(CSc1nnc(Cc2cc(=O)[nH]c(=O)[nH]2)n1-c1ccc(Cl)cc1)NCC1CCCO1 (stereo not drawn)	none
CCNc1ncc2nc(-c3cn(C)c4ccccc34)c(=O)n(Cc3cccs3)c2n1	LT uptake inh inconclusive
CCN(C(=O)c1cn(CC)c(=O)c2cc(OC)c(OC)cc12)c1ccccc1C	none
CCOC(=O)C(C(C)=O)c1c(Br)c(O)c(O)c2c(C(=O)c3ccc(C)cc3)coc12 (stereo not drawn)	LT uptake inh inconclusive, AmpC inh no det 6.31µM
COc1cccc2cc3c(=O)n(-c4ccccc4)nc-3oc12	AmpC inh no det 3.2µM[single pt active]
O=C(CC(=O)c1cc(Cl)ccc1O)c1ccccc1	LT uptake inh 7.9µM (no result: Prx2 Sm inh)
CNc1nc(Nc2ccc(C(C)=O)cc2)nc(OC(C(F)(F)F)C(F)(F)F)n1	LT uptake inh 10µM
COc1ccc(CC(=O)n2nc(-c3ccccc3)nc2NCc2ccco2)cc1	none
Cc1n[nH]c(C)c1S(=O)(=O)N(CC(=O)Nc1ccc2c(c1)OCCO2)c1ccc(C(C)C)cc1	LT uptake inh 15.8µM
Cc1nc2ccccc2c2oc(C(=O)NCCN3CCCCC3C)cc12 (stereo not drawn)	LT uptake inh 7.94µM
CC(=O)c1ccc(OCC(O)CN2CCC(C)CC2)cc1 (stereo not drawn)	AmpC inh no det 3.98µM[single pt active]
COc1ccc2[nH]cc(CCNC(=O)C3CCCNC3=O)c2c1 (stereo not drawn)	AmpC inh no det 2.51µM[single pt active]
O=C1C=CC2=C3c4cc(O)c(O)cc4C[C@@]3(O)COC2=C1O	LT uptake inh 25µM, AmpC inh no det 16µM
Oc1ccc(Cl)cc1Cc1ccccc1	LT uptake inh inconclusive (no result: Prx2 Sm inh)
Cc1cc(=O)[nH]c(SCc2cc(=O)n3nc(C)sc3n2)n1	AmpC inh no det 3.98µM[single pt active]
CCC1CCCCN1Cc1nc2c(c(=O)n(C)c(=O)n2C)n1Cc1cccc2ccccc12 (stereo not drawn)	none
CCCNC(=O)CS(=O)Cc1nc(-c2ccccc2C)oc1C (stereo not drawn)	LT uptake inh inconclusive, AmpC inh no det 3.98µM[single pt active]
CCOC(=O)C1CCN(CCC(=O)Nc2cccc(Cl)c2)CC1	LT uptake inh 10µM
C=C1C(=O)O[C@@H]2[C@@H]1CC/C(C)=C\CC[C@@]1(C)O[C@H]21	LT uptake inh inconclusive
CC1(C)NC(=O)N(CC(O)COc2ccc(-c3ccccc3)cc2)C1=O (stereo not drawn)	none
COc1ccc(CCN2C(=O)CCC2(C)C(=O)NCc2cccnc2)cc1OC (stereo not drawn)	none
CCOC(=O)c1ccccc1NC(=O)COC	none
O=C(Nc1nnc(C2CC2)s1)c1cccc(S(=O)(=O)N2CCc3ccccc32)c1	AmpC inh no det 10µM
CCN(CC)CCNC(=O)c1cc2c(=O)n(C)c3ccccc3c2n1C	LT uptake inh inconclusive, AmpC inh no det inconclusive
CC(C)OP(=O)(c1ccc(N(C)C)cc1)C(O)c1ccncc1 (stereo not drawn)	none
O=C(COC(=O)c1ccccc1Nc1ccccc1)NCc1ccco1	none
Cc1ccccc1NC(=O)Cn1c(=O)n(C)c2ccccc21	none
Cc1ccc(O)c(C(=O)CC(=O)c2cccc(F)c2)c1	LT uptake inh inconclusive (no result: Prx2 Sm inh)
COc1ccc(-c2cc3ccc(OCc4nn[nH]n4)cc3oc2=O)cc1OC	none
N#Cc1c(NC(=O)CSc2n[nH]c(Cc3ccccc3)n2)oc(-c2ccccc2)c1-c1ccccc1	LT uptake inh inconclusive, AmpC inh no det 10µM
Brc1ccc(Oc2cc(Br)c(Br)cc2Br)c(Br)c1	LT uptake inh 0.79µM (no result: Prx2 Sm inh)
Cc1cccc(CN2CCC(CNC(=O)C3CCCN(S(=O)(=O)c4cnc[nH]4)C3)CC2)c1 (stereo not drawn)	AmpC inh no det 3.16µM[single pt active]
O=C(NCCC1=CCCCC1)C1CCN(S(=O)(=O)c2cccs2)CC1	none
O=C1Nc2ccccc2C(O)(C(=O)NCc2ccco2)N1c1ccc(Cl)c(Cl)c1 (stereo not drawn)	LT uptake inh 7.9µM
COc1ccc(CCNc2oc(COc3ccccc3Cl)nc2C#N)cc1OC	LT uptake inh 16µM
O=C(CCCCCN1C(=O)C2C3C=CC(C3)C2C1=O)Nc1nccs1 (stereo not drawn)	AmpC inh no det 2µM[single pt active]
O=C1Nc2ccccc2C2(CCN(CCc3ccc(C(F)(F)F)cc3)CC2)O1	LT uptake inh 10µM (no result: AmpC det inh, Prx2 Sm inh, AmpC inh no det)
COc1ccc(C(O)C(CN2CCOCC2)c2ccccc2)cc1F (stereo not drawn)	none
O=C(Cn1ncc2c(=O)oc3ccccc3c21)NCC1CCCO1 (stereo not drawn)	AmpC inh no det 4µM[single pt active]
N#CCSc1nc2scc(-c3cccs3)c2c(=O)n1CCc1ccccc1	AmpC inh no det 7.9µM
O/N=C1\CCCc2nnc3c(c21)CCCC3	none
COc1cc(CNc2cccc(F)c2)cc(Br)c1O	LT uptake inh inconclusive (no result: Prx2 Sm inh)
O=C(C1CC(c2ccc(F)cc2)=NO1)N1CCN(c2ccccc2)CC1 (stereo not drawn)	AmpC inh no det 4µM[single pt active]
Cc1cc(N=Cc2cc(Cl)ccc2O)no1	none (no result: Prx2 Sm inh)
O=[N+]([O-])c1cc(C(F)(F)F)cc([N+](=O)[O-])c1Cl	none (no result: Prx2 Sm inh)
Cc1ccc(Cn2ccc(NC(=O)c3cc(-c4ccc(Cl)cc4)on3)n2)cc1	none
CCOC(=O)Cn1c(=O)c2c(nc(Br)n2Cc2ccccc2)n(C)c1=O	none
Cc1sc2nc3ccc(N4CCCC4)nn3c(=O)c2c1C	AmpC inh no det 3.98µM[single pt active]
